This passage reports log2 fold change results from the supplement of paper PMC10849652.

About 7,900 targets were measured; listed, in parts, are those with a hit and a random draw of the rest. About 0.6% of all pairs of compound and target were hits. Unmarked numbers belong to inactive results.

Chain of UniProt P42229 (P42229 whole entry, looked up): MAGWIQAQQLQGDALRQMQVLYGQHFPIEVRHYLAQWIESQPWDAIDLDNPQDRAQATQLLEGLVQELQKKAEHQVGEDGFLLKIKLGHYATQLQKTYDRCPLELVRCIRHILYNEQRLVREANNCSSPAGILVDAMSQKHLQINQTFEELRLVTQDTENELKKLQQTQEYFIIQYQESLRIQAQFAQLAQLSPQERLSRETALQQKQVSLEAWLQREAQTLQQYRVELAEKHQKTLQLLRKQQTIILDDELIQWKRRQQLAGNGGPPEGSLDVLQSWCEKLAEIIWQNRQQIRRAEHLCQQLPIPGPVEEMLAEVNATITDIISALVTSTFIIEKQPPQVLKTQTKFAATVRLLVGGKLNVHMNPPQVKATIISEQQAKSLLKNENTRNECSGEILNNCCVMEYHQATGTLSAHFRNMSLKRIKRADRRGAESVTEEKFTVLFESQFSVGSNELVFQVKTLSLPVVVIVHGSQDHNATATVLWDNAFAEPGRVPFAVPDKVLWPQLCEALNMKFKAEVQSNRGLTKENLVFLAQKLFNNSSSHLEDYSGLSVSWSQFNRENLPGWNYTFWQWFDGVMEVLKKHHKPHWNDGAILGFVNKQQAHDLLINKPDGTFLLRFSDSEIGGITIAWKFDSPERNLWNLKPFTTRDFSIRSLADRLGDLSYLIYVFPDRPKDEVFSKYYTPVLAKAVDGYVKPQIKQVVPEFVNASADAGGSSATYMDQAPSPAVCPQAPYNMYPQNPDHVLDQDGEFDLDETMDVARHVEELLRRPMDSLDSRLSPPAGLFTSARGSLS
Chain of UniProt Q9Y5X3 (Q9Y5X3 whole entry, looked up): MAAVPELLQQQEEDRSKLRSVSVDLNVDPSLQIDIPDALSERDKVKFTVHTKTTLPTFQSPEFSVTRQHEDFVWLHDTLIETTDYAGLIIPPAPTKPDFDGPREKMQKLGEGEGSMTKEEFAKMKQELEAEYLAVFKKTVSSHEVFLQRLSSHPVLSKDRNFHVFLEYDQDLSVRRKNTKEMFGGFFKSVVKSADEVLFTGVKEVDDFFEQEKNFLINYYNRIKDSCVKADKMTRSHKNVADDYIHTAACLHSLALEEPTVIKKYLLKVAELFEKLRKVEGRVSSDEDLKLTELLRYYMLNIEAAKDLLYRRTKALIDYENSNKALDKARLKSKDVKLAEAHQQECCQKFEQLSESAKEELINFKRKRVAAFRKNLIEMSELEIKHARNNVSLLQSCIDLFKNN
Chain of UniProt Q13573 (Q13573 whole entry, looked up): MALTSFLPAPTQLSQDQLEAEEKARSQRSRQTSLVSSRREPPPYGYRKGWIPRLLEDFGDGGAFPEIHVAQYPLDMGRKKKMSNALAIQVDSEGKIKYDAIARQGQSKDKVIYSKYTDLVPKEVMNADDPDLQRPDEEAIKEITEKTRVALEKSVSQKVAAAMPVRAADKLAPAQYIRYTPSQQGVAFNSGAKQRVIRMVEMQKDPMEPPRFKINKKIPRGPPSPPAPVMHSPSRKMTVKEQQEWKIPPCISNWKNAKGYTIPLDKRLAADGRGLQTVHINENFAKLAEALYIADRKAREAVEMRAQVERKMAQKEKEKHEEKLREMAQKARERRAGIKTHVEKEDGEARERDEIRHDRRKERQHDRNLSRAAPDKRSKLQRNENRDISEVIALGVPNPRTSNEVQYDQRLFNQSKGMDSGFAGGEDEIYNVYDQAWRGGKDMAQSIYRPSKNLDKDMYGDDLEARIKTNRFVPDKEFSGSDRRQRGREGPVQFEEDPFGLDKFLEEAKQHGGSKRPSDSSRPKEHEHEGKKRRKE
Chain of UniProt Q15005 (Q15005 whole entry, looked up): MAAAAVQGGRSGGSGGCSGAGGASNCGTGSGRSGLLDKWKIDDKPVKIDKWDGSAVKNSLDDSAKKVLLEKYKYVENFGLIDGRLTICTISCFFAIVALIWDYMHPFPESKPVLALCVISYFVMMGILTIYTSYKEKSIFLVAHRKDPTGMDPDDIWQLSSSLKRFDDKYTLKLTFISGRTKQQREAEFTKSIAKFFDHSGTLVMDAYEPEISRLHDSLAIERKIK
Chain of UniProt Q9NZD8 (Q9NZD8 whole entry, looked up): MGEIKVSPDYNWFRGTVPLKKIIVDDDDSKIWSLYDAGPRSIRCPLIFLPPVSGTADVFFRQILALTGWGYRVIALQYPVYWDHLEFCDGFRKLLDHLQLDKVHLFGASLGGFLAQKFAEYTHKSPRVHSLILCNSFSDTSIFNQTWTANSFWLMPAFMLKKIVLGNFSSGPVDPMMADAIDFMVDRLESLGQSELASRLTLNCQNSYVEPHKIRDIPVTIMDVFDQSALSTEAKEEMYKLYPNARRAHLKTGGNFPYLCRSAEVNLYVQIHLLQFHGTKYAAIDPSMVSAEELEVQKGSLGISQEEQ
Chain of UniProt Q9BSF4 (Q9BSF4 whole entry, looked up): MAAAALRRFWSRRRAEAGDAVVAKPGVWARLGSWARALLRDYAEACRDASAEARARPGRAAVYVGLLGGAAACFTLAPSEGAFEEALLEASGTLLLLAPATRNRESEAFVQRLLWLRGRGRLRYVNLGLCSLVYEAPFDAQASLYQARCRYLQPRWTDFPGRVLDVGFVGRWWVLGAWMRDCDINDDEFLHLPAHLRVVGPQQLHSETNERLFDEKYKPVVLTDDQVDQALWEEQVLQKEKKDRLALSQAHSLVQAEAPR
Chain of UniProt P51692 (P51692 whole entry, looked up): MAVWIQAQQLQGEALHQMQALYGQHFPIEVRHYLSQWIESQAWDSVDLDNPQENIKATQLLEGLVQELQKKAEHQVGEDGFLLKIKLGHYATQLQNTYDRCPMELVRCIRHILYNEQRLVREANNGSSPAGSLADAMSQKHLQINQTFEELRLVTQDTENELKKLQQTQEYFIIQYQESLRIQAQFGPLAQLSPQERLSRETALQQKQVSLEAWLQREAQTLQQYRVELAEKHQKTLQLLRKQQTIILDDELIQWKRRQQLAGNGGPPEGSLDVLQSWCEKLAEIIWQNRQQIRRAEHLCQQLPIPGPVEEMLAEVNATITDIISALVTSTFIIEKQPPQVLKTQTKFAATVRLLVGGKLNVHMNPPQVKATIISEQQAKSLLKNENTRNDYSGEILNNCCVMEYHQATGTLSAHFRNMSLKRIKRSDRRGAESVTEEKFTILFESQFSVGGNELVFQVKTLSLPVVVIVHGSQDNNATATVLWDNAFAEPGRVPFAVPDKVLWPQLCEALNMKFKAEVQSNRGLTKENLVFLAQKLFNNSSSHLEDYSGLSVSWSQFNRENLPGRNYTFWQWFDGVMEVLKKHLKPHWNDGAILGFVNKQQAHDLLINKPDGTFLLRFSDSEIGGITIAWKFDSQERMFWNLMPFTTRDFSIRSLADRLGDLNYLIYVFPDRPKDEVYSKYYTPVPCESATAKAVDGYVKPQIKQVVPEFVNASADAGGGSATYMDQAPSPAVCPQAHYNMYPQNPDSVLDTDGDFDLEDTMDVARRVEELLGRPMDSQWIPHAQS
Chain of UniProt Q13395 (Q13395 whole entry, looked up): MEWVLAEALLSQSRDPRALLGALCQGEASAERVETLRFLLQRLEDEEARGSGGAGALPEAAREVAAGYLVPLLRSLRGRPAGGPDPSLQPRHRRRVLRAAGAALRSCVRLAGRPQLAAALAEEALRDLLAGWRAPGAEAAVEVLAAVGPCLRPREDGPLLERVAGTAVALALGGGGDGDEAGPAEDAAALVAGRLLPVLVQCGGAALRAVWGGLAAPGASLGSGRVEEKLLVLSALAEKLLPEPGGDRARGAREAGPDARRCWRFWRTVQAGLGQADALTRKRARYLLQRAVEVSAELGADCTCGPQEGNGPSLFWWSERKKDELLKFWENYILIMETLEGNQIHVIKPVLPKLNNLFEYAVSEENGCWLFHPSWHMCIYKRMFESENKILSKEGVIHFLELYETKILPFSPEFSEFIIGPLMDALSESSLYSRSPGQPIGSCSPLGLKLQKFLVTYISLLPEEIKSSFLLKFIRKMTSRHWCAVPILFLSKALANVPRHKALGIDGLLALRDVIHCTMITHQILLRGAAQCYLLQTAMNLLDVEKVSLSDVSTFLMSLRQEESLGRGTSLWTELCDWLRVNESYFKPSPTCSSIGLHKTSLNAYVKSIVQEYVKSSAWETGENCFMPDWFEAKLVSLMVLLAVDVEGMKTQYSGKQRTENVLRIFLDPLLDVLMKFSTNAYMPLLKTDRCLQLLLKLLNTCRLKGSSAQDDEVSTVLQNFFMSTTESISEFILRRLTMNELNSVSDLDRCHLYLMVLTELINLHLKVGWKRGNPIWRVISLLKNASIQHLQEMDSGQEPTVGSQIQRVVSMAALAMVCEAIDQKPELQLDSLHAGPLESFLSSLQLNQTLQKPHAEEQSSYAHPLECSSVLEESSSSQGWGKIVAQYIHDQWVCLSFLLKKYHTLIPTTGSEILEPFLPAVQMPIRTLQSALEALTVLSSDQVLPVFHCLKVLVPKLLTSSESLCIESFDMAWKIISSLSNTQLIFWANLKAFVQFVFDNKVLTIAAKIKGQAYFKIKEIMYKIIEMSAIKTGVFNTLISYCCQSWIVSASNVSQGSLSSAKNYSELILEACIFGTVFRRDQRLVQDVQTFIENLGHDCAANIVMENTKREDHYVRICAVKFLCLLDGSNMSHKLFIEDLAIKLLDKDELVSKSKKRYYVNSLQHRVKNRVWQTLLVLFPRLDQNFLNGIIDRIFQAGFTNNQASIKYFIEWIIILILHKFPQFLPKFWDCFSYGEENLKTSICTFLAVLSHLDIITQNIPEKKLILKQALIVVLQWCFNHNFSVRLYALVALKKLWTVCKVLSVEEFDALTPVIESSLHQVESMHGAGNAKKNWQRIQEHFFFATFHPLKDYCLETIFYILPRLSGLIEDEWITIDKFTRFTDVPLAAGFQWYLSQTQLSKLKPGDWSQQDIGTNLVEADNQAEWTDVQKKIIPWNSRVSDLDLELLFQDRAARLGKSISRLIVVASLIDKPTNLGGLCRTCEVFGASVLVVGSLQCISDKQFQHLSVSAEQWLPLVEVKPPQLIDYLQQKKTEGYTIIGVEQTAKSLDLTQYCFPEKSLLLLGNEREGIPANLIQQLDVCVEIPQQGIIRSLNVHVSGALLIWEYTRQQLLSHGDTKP
Chain of UniProt P62072 (P62072 whole entry, looked up): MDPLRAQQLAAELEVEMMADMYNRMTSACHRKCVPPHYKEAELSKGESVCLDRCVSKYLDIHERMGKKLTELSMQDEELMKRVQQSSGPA

Compound in one test: C[C@H](Nc1ncnc2nc[nH]c12)c1cc2cccc(Cl)c2c(=O)n1-c1ccccc1 [duvelisib]
The test can be described thus: log2 fold change, soluble protein after heating vs DMSO (PISA); higher = thermal stabilisation; K562 cells, 10 uM, 30 min; active = over 0.2 and 3.5 SD of the protein, either way, in both replicates (recomputed). The method in brief: (§1)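 Quantification of soluble protein used TMTpro 16plex LC-MS/MS, with channel sums equalised. Samples were the supernatant after 21,000xg for 90 min of pooled aliquots from K562 cells (2×10^6 cells/mL) treated with 10 μM compound for 30 min, heated for 3 min over 48°C-58°C, and extracted in PBS with 0.5% NP-40 at 4°C. Values, from duplicates, describe thermal stability against control samples on a log2 fold-change scale.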
For STAT5B (UniProt P51692), the log2 fold change is -0.164.

With STAT3 (UniProt P40763), the log2 fold change was 0.

As to STAM2 (UniProt O75886), the log2 fold change was -0.031.

For TIAL1 isoform 2 (UniProt Q01085), the log2 fold change is 0.006.

As for SLC38A9 (UniProt Q8NBW4), the log2 fold change was 0.081.

For STAT5A (UniProt P42229), the log2 fold change was 0.019.

As for SNX5 (UniProt Q9Y5X3), the log2 fold change is -0.145.

Regarding SMARCE1 (UniProt Q969G3), the log2 fold change was 0.014.

For the target SRSF3 (UniProt P84103), the log2 fold change was -0.081.

For the target SMC5 (UniProt Q8IY18), the log2 fold change was 0.046.

Consider SNX1 (UniProt Q13596), for which the log2 fold change is -0.214.

As for TARBP1 (UniProt Q13395), the log2 fold change is -0.046.

For the target STX17 (UniProt P56962), the log2 fold change is -0.156.

As for SMARCAD1 isoform 2 (UniProt Q9H4L7), the log2 fold change was 0.081.

Consider TIMM10 (UniProt P62072), for which the log2 fold change was 0.105.

In the case of SPCS2 (UniProt Q15005), the log2 fold change was 0.035.

In the case of SMAP2 (UniProt Q8WU79), the log2 fold change is 0.02.

Take TK1 (UniProt P04183): the log2 fold change is 0.004.

Consider TIMM44 (UniProt O43615), for which the log2 fold change was 0.085.

Turning to TIMM29 (UniProt Q9BSF4), the log2 fold change is -0.015.

On to SRI (UniProt P30626), for which the log2 fold change is 0.212.

As for SORT1 (UniProt Q99523), the log2 fold change was 0.023.

On to SLC7A6 (UniProt Q92536), for which the log2 fold change was 0.116.

For SYF2 (UniProt O95926), the log2 fold change is -0.039.

With STK25 (UniProt O00506), the log2 fold change is 0.051.

Consider SYMPK (UniProt Q92797), for which the log2 fold change was 0.077.

Regarding SP1 (UniProt P08047), the log2 fold change was 0.008.

SSB (UniProt P05455): the log2 fold change is -0.033.

In the case of STARD3NL (UniProt O95772), the log2 fold change is 0.111.

Turning to SPG21 (UniProt Q9NZD8), the log2 fold change is 0.003.

With SRP68 (UniProt Q9UHB9), the log2 fold change is -0.017.

Regarding TJP2 isoform 7 (UniProt Q9UDY2), the log2 fold change is 0.056.

For the target SPPL2B (UniProt Q8TCT7), the log2 fold change is 0.031.

For SRSF7 (UniProt Q16629), the log2 fold change is -0.093.

Consider SNW1 (UniProt Q13573), for which the log2 fold change is -0.016.

As for TBC1D23 (UniProt Q9NUY8), the log2 fold change is 0.002.

Turning to SLC30A7 (UniProt Q8NEW0), the log2 fold change is 0.081.

Compound in another test: Cc1cc(Nc2cc(CN3CCOCC3)c3nc(C)c(Cc4ccc(Cl)cc4F)n3n2)n[nH]1 [gandotinib]
The test is described as above. The gist of the method: as §1
As to STAT5B (UniProt P51692), the log2 fold change is -0.209.

With STAT3 (UniProt P40763), the log2 fold change was -0.184.

STAM2 (UniProt O75886): the log2 fold change was -0.126.

For TIAL1 isoform 2 (UniProt Q01085), the log2 fold change is -0.048.

As to SLC38A9 (UniProt Q8NBW4), the log2 fold change is -0.018.

For STAT5A (UniProt P42229), the log2 fold change is -0.033.

Turning to SNX5 (UniProt Q9Y5X3), the log2 fold change is -0.138.

For the target SMARCE1 (UniProt Q969G3), the log2 fold change was -0.087.

In the case of SRSF3 (UniProt P84103), the log2 fold change is 0.247.

For SMC5 (UniProt Q8IY18), the log2 fold change is 0.028.

As for SNX1 (UniProt Q13596), the log2 fold change was -0.319 (active).

Take TARBP1 (UniProt Q13395): the log2 fold change was -0.075.

Take STX17 (UniProt P56962): the log2 fold change was -0.026.

Regarding SMARCAD1 isoform 2 (UniProt Q9H4L7), the log2 fold change was -0.042.

For the target TIMM10 (UniProt P62072), the log2 fold change was 0.052.

As for SPCS2 (UniProt Q15005), the log2 fold change is -0.007.

Take SMAP2 (UniProt Q8WU79): the log2 fold change was -0.011.

Consider TK1 (UniProt P04183), for which the log2 fold change was -0.055.

For the target TIMM44 (UniProt O43615), the log2 fold change was -0.258.

For the target TIMM29 (UniProt Q9BSF4), the log2 fold change is -0.014.

As for SRI (UniProt P30626), the log2 fold change was -0.03.

On to SORT1 (UniProt Q99523), for which the log2 fold change is -0.069.

Regarding SLC7A6 (UniProt Q92536), the log2 fold change was -0.114.

Take SYF2 (UniProt O95926): the log2 fold change was 0.11.

In the case of STK25 (UniProt O00506), the log2 fold change is -0.074.

With SYMPK (UniProt Q92797), the log2 fold change is -0.155.

For the target SP1 (UniProt P08047), the log2 fold change was 0.083.

SSB (UniProt P05455): the log2 fold change is -0.103.

STARD3NL (UniProt O95772): the log2 fold change is -0.14.

Consider SPG21 (UniProt Q9NZD8), for which the log2 fold change is 0.

Turning to SRP68 (UniProt Q9UHB9), the log2 fold change was -0.064.

For TJP2 isoform 7 (UniProt Q9UDY2), the log2 fold change was -0.089.

With SPPL2B (UniProt Q8TCT7), the log2 fold change was -0.004.

As for SRSF7 (UniProt Q16629), the log2 fold change was 0.319.

In the case of SNW1 (UniProt Q13573), the log2 fold change is 0.045.

Consider TBC1D23 (UniProt Q9NUY8), for which the log2 fold change was -0.205.

On to SLC30A7 (UniProt Q8NEW0), for which the log2 fold change was -0.348 (active).
